FBW7 act: human FBW7 E3 ligase activation, primary screen | Q969H0 | AlphaScreen FBW7–phospho-cyclin E peptide binding, activator screen | normalized activity (activation), % at 26.1 µM | actives 0.13% (n = 650,000) | AID 1259310; in the data active = normalized activity above about 1.9%;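 also: purified mutant Fbw7 with reduced substrate affinity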
GPR151 activ: activates the human receptor GPR151; Q8TDV0; activation, % at 11.2 µM; PathHunter beta-arrestin GPR151 cells, luminescence; actives 1% (n = 650,000); in the data active = activation above about 4.9%
Target sequence (Q8TDV0 whole entry, looked up): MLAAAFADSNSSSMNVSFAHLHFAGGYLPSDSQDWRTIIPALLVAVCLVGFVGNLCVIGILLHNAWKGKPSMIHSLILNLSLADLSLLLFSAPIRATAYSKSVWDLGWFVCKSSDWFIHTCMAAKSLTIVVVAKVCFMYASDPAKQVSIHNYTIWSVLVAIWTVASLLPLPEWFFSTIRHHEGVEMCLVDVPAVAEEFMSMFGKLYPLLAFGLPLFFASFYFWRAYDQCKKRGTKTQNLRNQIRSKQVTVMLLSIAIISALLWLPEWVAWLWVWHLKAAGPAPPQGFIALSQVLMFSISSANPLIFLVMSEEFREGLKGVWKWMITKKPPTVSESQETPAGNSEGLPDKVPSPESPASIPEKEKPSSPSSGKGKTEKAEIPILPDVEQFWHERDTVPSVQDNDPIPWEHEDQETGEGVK
MITF primary: human MITF inhibition, primary screen; O75030; AlphaScreen MITF homodimerization, bead proximity signal; inhibition, % at 2.6 µM; actives 0.91% (n = 650,000); in the data active = inhibition above about 50%
TEAD-YAP block: TEAD-YAP interaction inhibition; HEK-TIYL cells, TEAD-Gal4/YAP UAS-luciferase luminescence; inhibition, % at 9.12 µM; actives 1.4% (n = 640,000); AID 1259422; in the data active = inhibition above about 32%
MITF confirm: human MITF inhibition, confirmation. shares compounds with MITF primary. AlphaScreen MITF homodimerization, biotin/His-MITF beads. inhibition, % at 2.6 µM. actives 16% (n = 4,700);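 active = inhibition above a cutoff derived from the DMSO control wells, cut at about 28% in these data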;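 also: inhibitors lower the bead chemiluminescence by keeping MITF from dimerizing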
AS interf DR: optically interferes with AlphaScreen signal in dose response; IC50, µM; shares compounds with MITF primary; actives 6% (n = 480); AID 1259373; AlphaScreen optical interference counterscreen, cell-free; call rule not given here
AS interf ctr: optically interferes with AlphaScreen signal. actives 7.6% (n = 4,700). shares compounds with MITF primary. inhibition, % at 2.6 µM. LysRS AlphaScreen counterscreen, signal interference, triplicate;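 active = inhibition above a cutoff derived from the DMSO control wells, cut at about 30% in these data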
Each line names hits and unclear results; the compound was inactive in the other large screens (follow-up assays come after a bar, where shown). An excerpt weighted towards active compounds, which were near 3.5% of everything screened.

CCOc1ccc(C2/C(=C(/O)c3ccccc3)C(=O)C(=O)N2CCO)cc1 (stereo unspecified)	none
O=C1C2C(C(=O)N1c1ccc(Br)cc1)N1CCCN1C2c1ccc(F)cc1 (stereo unspecified)	MITF primary 65 | MITF confirm inactive | AS interf ctr inactive
c1ccc(CCCN2CCN(C3CCN(Cc4ccccc4)CC3)CC2)cc1	none
COc1ccc(OC)c(/C=C2/SC(=NCc3ccccc3)N(Cc3ccccc3)C2=O)c1	none
O=C(Nc1nc2c(s1)CCC2C(=O)NCCCc1ccccc1)c1ccc(F)cc1 (stereo unspecified)	MITF primary 80.2 | MITF confirm inactive | AS interf ctr inactive
O=C1CCC(N2CCCC2)CCN1Cc1ccccc1Cl (stereo unspecified)	none
CN(C(=O)Cc1nc(N)n[nH]1)C1(C(=O)Nc2ccccc2)CCCCC1	MITF primary 64.4 | MITF confirm 92.1 | AS interf ctr 100.6
Brc1cccc(OCCn2ccnc2)c1	MITF primary 51.5 | MITF confirm inactive | AS interf ctr inactive
CCOC(=O)c1c(Nc2ccccc2N)cc(C)nc1C	MITF primary 68.3 | MITF confirm inactive | AS interf ctr inactive
O=C(O)COc1ccc(-n2cccc2)cc1	MITF primary 74.0 | MITF confirm 50.1 | AS interf DR inactive | AS interf ctr inactive
CCOC(=O)c1c(NC(=O)CSc2nnc(CNC(=O)c3cccs3)n2Cc2ccccc2)sc2c1CCCCC2	none
O=C(NC(c1ccccc1)c1ccsc1)C1CCN(C(=O)c2ccoc2)CC1 (stereo unspecified)	none
CCCN1CCC(N2CCN(S(=O)(=O)c3ccccc3[N+](=O)[O-])CC2)CC1	MITF primary 84 | MITF confirm inactive | AS interf ctr inactive
COc1cccc(-n2nnn(C3CC(=O)C4OCC3O4)c2=S)c1 (stereo unspecified)	none
COCCNC(=O)COC(=O)c1cc(-c2ccco2)nc2ccccc12	MITF primary 72 | MITF confirm 69 | AS interf DR inactive | AS interf ctr inactive
CCN1CCN(CCOc2cccc(Oc3ccccc3)c2)CC1	MITF primary 73.7 | MITF confirm inactive | AS interf ctr inactive
Cc1nc2ccc(S(=O)(=O)NC(C(=O)NCc3ccccc3)C(C)C)cc2s1 (stereo unspecified)	none
N#CCCNc1cc(-c2cccc(C(F)(F)F)c2)nc(-c2cccnc2)n1	MITF primary 103.7 | MITF confirm inactive | AS interf ctr inactive
COc1cccc(CN2CCN(C(=O)Nc3cccc(Cl)c3)CC2)c1	MITF primary 51 | MITF confirm inactive | AS interf ctr inactive
O=C(Cc1ccccc1)Nn1c(SCC(=O)c2ccc(F)cc2)nc2ccccc2c1=O	none
C=CC1=C(C)c2cc3[n-]c(cc4nc(cc5[n-]c(cc1n2)c(C)c5CCC(=O)O)C(CCC(=O)O)=C4C)c(C)c3C=C.[Zn+2]	none (no result: TEAD-YAP block)
CN(CC(=O)Nc1c2c(nc3ccccc13)CCC2)Cc1ccccc1	MITF primary 71.0 | MITF confirm inactive | AS interf ctr inactive
Cc1ccc(C(c2ccc(C)o2)c2ccccc2N)o1	MITF primary 67.1 | MITF confirm inactive | AS interf ctr inactive
O=C(Nc1ccc(Cl)cc1C(=O)O)c1ccc2c(c1)C(=O)N(CC1CCCO1)C2=O (stereo unspecified)	none
O=C(CSc1nc2ccccc2n1CC(=O)N1CCCC1)NCc1ccccc1	none
Cc1ccc(-n2c(SCc3cccc(C)c3)nc3[nH]ncc3c2=O)cc1	none
Cc1ccc(-c2nc(-c3ccc(Cl)cc3)[nH]c2-c2ccccc2)cc1C	none
C#CCOC(=O)CCC(=O)NCCCCCCCC	none
N#CC1=C(N)Oc2n[nH]c(-c3ccccc3)c2C1c1ccc2c(c1)OCO2 (stereo unspecified)	none
COc1cc(C)ccc1OCCOCCN1CCCC(C)C1 (stereo unspecified)	MITF primary 63 | MITF confirm inactive | AS interf ctr inactive
O=C(NC1CCN(Cc2ccccc2)CC1)c1csc(Nc2ccc(N3CCOCC3)cc2)n1	none
CCCCC(=O)c1ccc(-c2ccccc2)cc1	none
COc1ccccc1OCCN1CCOCC1	MITF primary 53.9 | MITF confirm inactive | AS interf ctr inactive
O=c1c2c3c(sc2nc(SCc2ccc(Br)cc2)n1Cc1ccccc1)CCCC3	none
COc1ccc(OC)c(Cc2nnc(CCC(=O)NCCc3nc(C)c(C)s3)o2)c1	none
COc1ccc(NC(=O)N2CCCC2c2nc3ccccc3[nH]2)cc1 (stereo unspecified)	none
N#Cc1c(-c2ccc3c(c2)OCO3)nc(N2CCCCC2)[nH]c1=O	MITF primary 80 | MITF confirm 78 | AS interf DR inactive | AS interf ctr inactive
Clc1ccc(-c2cn3ccccc3n2)cc1	none
O=C(NCCSCc1ccco1)c1ccc(-c2ccccc2)cc1	none
CCCCNS(=O)(=O)c1ccc(S(=O)(=O)NC(C)c2cccs2)cc1 (stereo unspecified)	MITF primary 56 | MITF confirm inactive | AS interf ctr inactive
CCCCOc1ccc(NC(=O)C2CCCCC2C(=O)O)cc1 (stereo unspecified)	none
O=C1Nc2ccccc2/C1=C/C=C/c1ccco1	none
CC(=O)Nc1cccc(NC(=O)COc2ccc3cc(Br)ccc3c2)c1	none
S=C(NCc1ccco1)N1CCN(Cc2ccc3c(c2)OCO3)CC1	MITF primary 80 | MITF confirm inactive | AS interf ctr inactive
CCN1CCN(C(C)C(=O)NC(c2ccccc2)c2ccccc2)CC1 (stereo unspecified)	MITF primary 60.9 | MITF confirm inactive | AS interf ctr inactive
COc1ccc(CN2CCC(C(=O)NC(C)c3ccccc3)CC2)c(OC)c1 (stereo unspecified)	MITF primary 51 | MITF confirm inactive | AS interf ctr inactive
COc1cccc(CN2CCN(C3CCCCC3OC)CC2)c1OC (stereo unspecified)	MITF primary 74 | MITF confirm inactive | AS interf ctr inactive
COc1ccc(C[C@@H]2NC(=O)[C@H]3CN(C(=O)NCc4ccccc4)CCN3C2=O)cc1	MITF primary 79 | MITF confirm 72 | AS interf DR inactive | AS interf ctr inactive
Cc1nc(N/N=C/c2ccc(O)cc2O)cc(-c2ccccc2)n1	none
O=C(NCC(O)C(=O)N1CCOCC1)c1cccc(Nc2ccc3[nH]ncc3c2)n1 (stereo unspecified)	MITF primary 57 | MITF confirm 62 | AS interf DR inactive | AS interf ctr inactive
COc1cccc(CN2CCN(Cc3ccc(OC)c4ccccc34)CC2)c1OC	MITF primary 70 | MITF confirm inactive | AS interf ctr inactive
CCOC(=O)C1=C(C)N=c2s/c(=C\c3ccc(-c4cccc(C(=O)O)c4)o3)c(=O)n2C1c1c(OC)ccc2ccccc12 (stereo unspecified)	none
C=CC[N+](C)(C)CCN1C(=O)C2CC=C(Cl)CC2C1=O (stereo unspecified)	none
O=c1[nH]cc(N=Cc2ccc([N+](=O)[O-])o2)c(=O)[nH]1	MITF primary 84.6 | MITF confirm 63.7 | AS interf DR inactive | AS interf ctr inactive
CN(C)C(CNCC(=O)NC1CCCc2ccccc21)c1ccccc1 (stereo unspecified)	MITF primary 76 | MITF confirm inactive | AS interf ctr 56
OCCN1CCN(c2cc(-c3ccccc3)c3ccccc3n2)CC1	MITF primary 76 | MITF confirm inactive | AS interf ctr inactive
CC(NC(=O)CCc1nnc(CCC2CCCCC2)o1)c1ccncn1 (stereo unspecified)	MITF primary 73.6 | MITF confirm inactive | AS interf ctr inactive
CCCCN(Cc1ccco1)C(=O)C(=O)Nc1ccc2nc3n(c(=O)c2c1)CCCCC3	MITF primary 76 | MITF confirm inactive | AS interf ctr inactive
